A selection: hits, their analogues and other compounds. The true share with any hit is near 5.4%.
ALR inh = human ALR oxidase inhibition via reduced H2O2; purified ALR, DTT oxidation, H2O2 HRP-luminol luminescence; P55789; inhibition, % (concentration not given with the values); 290,000 tested, 3.8% active; AID 485317;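 active = mean replicate inhibition above about 79%, with every replicate also reaching it, limit read from the data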
Target sequence (P55789 whole entry, looked up): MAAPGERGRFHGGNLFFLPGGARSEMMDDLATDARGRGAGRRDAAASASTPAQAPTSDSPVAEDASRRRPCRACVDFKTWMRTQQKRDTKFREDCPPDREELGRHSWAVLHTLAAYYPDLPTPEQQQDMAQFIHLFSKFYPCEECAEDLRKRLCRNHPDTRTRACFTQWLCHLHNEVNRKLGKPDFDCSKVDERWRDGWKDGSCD
MIN6 prolif = inducers of beta-cell replication in MIN6 cells; MIN6 cells proliferation, ATPlite luminescence, 48 h; cells starved in 0.2% serum; 100% = growth in 10% serum; proliferation, % at 10 µM; 330,000 tested, 0.29% active;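 active = compounds whose signal lies at least 3.5 SD above the mean of all wells on their plate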;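 also: 0% = DMSO-treated cells in low-serum medium and 100% = 10% serum control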
SMARCA2 activ = SMARCA2 function activation, primary screen | MG213 cells, MMTV-luciferase reporter, dexamethasone, overnight | activation, % at 9.1 µM | 370,000 tested, 1% active; in the data active = activation above about 7.8%;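 also: 0% = vehicle wells and 100% = reference activator wells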
PfM18AAP inh = PfM18AAP enzyme inhibition; recombinant PfM18AAP, H-Glu-NHMec fluorogenic cleavage; inhibition, % at 7.35 µM; 290,000 tested, 1.2% active;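 active = inhibition above the campaign mean inhibition over all tested compounds plus 3 SD, cut at about 28% in these data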;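 also: 0% = plate median of test compound wells and 100% = 2 mM ZnCl2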
JMJD2C inh = blocks human GASC-1 demethylase activity; 330,000 tested, 0.069% active; GST-JMJD2C(1-420) H3K9me3 demethylation, DELFIA europium; inhibition, % at 2.35 µM; AID 2099;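 active = more than half of a compound's replicate wells show inhibition beyond 50%, single wells judged on their own value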;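 also: signal counts dimethyl H3K9 product captured on neutravidin plate; 0% = median of DMSO wells and 100% = 0.3 times that DMSO median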
Target sequence (Q9H3R0 1-420 limits assumed): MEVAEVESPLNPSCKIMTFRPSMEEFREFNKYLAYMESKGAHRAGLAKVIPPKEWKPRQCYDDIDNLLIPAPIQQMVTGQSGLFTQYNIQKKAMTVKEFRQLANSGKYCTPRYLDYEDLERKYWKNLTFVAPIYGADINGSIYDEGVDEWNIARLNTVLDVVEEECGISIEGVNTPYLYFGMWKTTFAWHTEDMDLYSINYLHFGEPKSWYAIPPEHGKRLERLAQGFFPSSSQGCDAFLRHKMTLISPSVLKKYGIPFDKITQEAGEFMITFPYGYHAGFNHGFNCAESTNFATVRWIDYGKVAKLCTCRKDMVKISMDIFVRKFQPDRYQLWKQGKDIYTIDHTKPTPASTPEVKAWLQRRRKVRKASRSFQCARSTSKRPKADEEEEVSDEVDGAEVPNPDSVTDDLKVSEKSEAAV
Exocytosis inh = blocks lytic granule exocytosis; TALL-104 LAMP-1 surface exposure, flow cytometry; cells stimulated with thapsigargin and PMA; inhibition, % at 10 µM; 360,000 tested, 0.66% active;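 active = inhibition above about 55%, limit read from the data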
Granule exo CP1 = blocks lytic granule exocytosis. shares compounds with Exocytosis inh. TALL-104 cells, LAMP-1 externalization, flow cytometry; stimulated with PMA plus thapsigargin. inhibition, % at 10 µM. 1,500 tested, 11% active. AID 651954; in the data active = inhibition above about 60%;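 also: 0% = stimulated vehicle wells and 100% = unstimulated wells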
* marks the source's active call; other numbers are inactive results; nt = no result given.

SMILES | ALR inh | MIN6 prolif | SMARCA2 activ | PfM18AAP inh | JMJD2C inh | Exocytosis inh | Granule exo CP1
COc1cccc(-c2csc(NC(=O)Nc3ccccc3)n2)c1 | nt | -3.7 | -3.6 | 1.4 | -10.7 | 87.7* | -3.2
Cc1cc(-c2csc3ncnc(N4CCN(C)CC4)c23)cc(C)c1C | 3.0 | -1.6 | -0.9 | -7.9 | -0.7 | 96.2* | 1.2
COc1ccccc1N1CCN(CC(C)N(C(=O)C2CCCCC2)c2ccccn2)CC1 (stereo unspecified) | 32.5 | -1.3 | -2.3 | 0.1 | -19.3 | 7.2 | nt
CCC(C(=O)n1cccc1C#N)c1ccccc1C (stereo unspecified) | 4.2 | -2.5 | -0.7 | nt | -3.5 | 70.0* | -5.1
Cc1ccsc1CN(C)CC(=O)Nc1ccc([N+](=O)[O-])cc1Cl | -12.7 | -1.7 | -3.0 | 6.3 | -1.8 | 98.6* | 18.6
CC(=O)N(CCC(Cc1ccccc1)c1ccc2c(c1)OCO2)Cc1ccc(Cl)cc1 (stereo unspecified) | -2.1 | -6.6 | -2.9 | 4.6 | 4.0 | 89.6* | 19.3
C[C@H](CO)N1C[C@H](C)[C@H](CN(C)C(=O)Nc2cccc(F)c2)OCc2cnnn2CCCC1=O | nt | nt | -3.5 | nt | nt | nt | nt
COC(=O)[C@]12C[C@H](CC(=O)NCc3ccccc3)C(=O)N(Cc3ccc(Cl)cc3Cl)C1=C[C@H](C(C)C)O[C@@H]2C1CC1 | nt | nt | -3.0 | nt | nt | nt | nt
CCOC(=O)c1c(NC(=O)CSc2nnnn2-c2ccccc2OCC)sc2c1CC(C)(C)NC2(C)C | -38.0 | -7.1 | 0.3 | nt | 13.5 | 65.0* | 62.7*
Cc1cccc(S(=O)(=O)Nc2ccc(-c3nc4ccc(C)cc4s3)cc2)c1 | 3.6 | -2.5 | -0.4 | -1.4 | -14.7 | 74.8* | -11.1
CCOc1ccc(C2Nc3cccc4cccc(c34)N2)cc1OC | -17.7 | -3.2 | 0.1 | 1.3 | -1.2 | 55.5* | -9.2
CCOC(=O)c1c(NC(=O)COC(=O)c2ccc(C)s2)sc2c1CC(C)(C)NC2(C)C | 0.1 | -7.3 | 6.3 | nt | -17.1 | 63.9* | 58.0
CC(C)(C)n1nc2c(c1NC(=O)COc1ccc(Cl)cc1)CS(=O)(=O)C2 | 2.1 | 2.2 | -3.3 | -5.2 | -1.9 | -0.6 | nt
O=C1NC[C@@H](CCCCN2C[C@H](Cc3ccc(O)cc3)N(CCc3ccccc3)C(=O)C2=O)N(CCC2CCCCC2)C1=O | nt | nt | -1.3 | nt | nt | -10.1 | nt
CN1C(=O)N(C)c2cccc3cccc1c23 | -18.6 | 0.0 | -2.5 | 1.5 | -10.7 | -3.2 | nt
CCN(Cc1ccc(OC)c(COC)c1)CC1CCCN(CCc2cccc(OC)c2)C1 (stereo unspecified) | -4.5 | -4.8 | -3.2 | -15.6 | 32.0 | 72.0* | -11.7
O=C(Nc1sc2c(c1-c1nc3ccccc3[nH]1)CCCC2)C1CCCC1 | 8.1 | -2.4 | -2.2 | 7.1 | -3.3 | 4.0 | nt
COc1ccc(Cl)c(-c2cc(C(=O)NCc3ccc(C(F)(F)F)cc3)[nH]n2)c1 | nt | nt | 1.7 | nt | nt | 97.0* | 64.0*
C[C@H](CO)N1C[C@H](C)[C@@H](CN(C)C(=O)c2ccc(N3CCN(C)CC3)cc2)OCc2cn(nn2)CCCC1=O | nt | nt | -2.5 | nt | nt | nt | nt
COc1cccc(-c2nc(CS(=O)CC(=O)NCCc3ccc(C)cc3)c(C)o2)c1 (stereo unspecified) | 13.7 | -3.2 | -3.8 | 0.4 | 2.8 | -0.5 | nt
C[C@@H](c1ccccc1)N1C[C@@H](COCc2ccccc2)Oc2cc(N3CC[C@H](N(C)C)C3)ccc2S1(=O)=O | nt | nt | -1.9 | nt | nt | 69.9* | 16.5
COc1ccc(NC(=O)Nc2ccc(C)cc2OC(F)F)cc1OC | -21.0 | -0.2 | -5.0 | -14.3 | -12.0 | -2.4 | nt
Cc1ccc(NCCCn2cnc(C(=O)Nc3ccc(C)c(C)c3)n2)cc1C | nt | nt | -1.9 | nt | nt | -0.3 | nt
CCN(CC)C(=O)CC[C@H]1CC[C@]2(CCCN(c3ccccc3)C2)O1 | nt | nt | -6.4 | nt | nt | nt | nt
OC(c1ccccc1)(c1ccc(F)cc1)C(c1ccccc1)N1CCOCC1 (stereo unspecified) | -1.5 | -6.6 | nt | 4.8 | -8.2 | 98.4* | 9.5
SMILES | ALR inh | MIN6 prolif | SMARCA2 activ | PfM18AAP inh | JMJD2C inh | Exocytosis inh | Granule exo CP1
Cc1ccc(NC(=O)CN2C(=O)NC(C)(c3ccc(Cl)cc3)C2=O)cc1 (stereo unspecified) | -0.3 | -4.2 | -3.0 | 0.2 | -4.4 | 0.3 | nt
O=C(NCCc1ccccc1)c1cc(-c2ccccc2)c(N2CCOCC2)s1 | 5.0 | -7.5 | 0.2 | nt | -2.1 | -2.5 | nt
Cc1cc(CNC(=O)COc2ccc([N+](=O)[O-])cc2)c2ccccc2n1 | -2.4 | -1.7 | -0.5 | 6.7 | -2.5 | 60.2* | -14.0
Cc1sc2ncnc(N3CCN(Cc4ccccc4)CC3)c2c1-c1ccc(F)cc1 | -4.7 | -3.5 | -1.8 | 7.7 | 1.2 | 65.4* | -11.3
CN1CCN(c2ccc(NC(=O)c3cccc(OCc4ccccc4)c3)cc2)CC1 | -13.1 | -3.6 | 6.5 | -1.2 | 11.5 | 58.3* | 21.9
CC(/C=N/n1cnnc1)=C\c1ccccc1 | nt | -0.6 | 3.0 | 6.3 | 36.0 | 0.7 | nt
Cc1ccc(NS(=O)(=O)c2cccc(C(=O)NCCc3c[nH]c4ccccc34)c2)c(C)c1 | -3.7 | -5.6 | -4.8 | -1.1 | -5.4 | 62.4* | 0.6
c1ccc(OCCOCCN2CCN(C(c3ccccc3)c3ccccc3)CC2)cc1 | nt | 0.0 | -1.5 | 3.2 | 2.7 | 59.0* | 7.6
COc1ccc(C(=O)CSc2cc(C)nc(SCC(=O)c3ccc(C)cc3)n2)cc1 | -1.8 | 0.0 | -0.6 | -0.1 | 1.7 | 55.6* | -12.2
CCN1CCN(CCNC(=O)c2ccc(/C=C3/Sc4ccccc4N(Cc4ccccc4C)C3=O)cc2)CC1 | nt | nt | 5.9 | 1.1 | -10.7 | 66.2* | 28.9
COc1cc(CCC(C)=O)ccc1OC(=O)c1c(-c2c(F)cccc2Cl)noc1C | nt | nt | -4.1 | nt | nt | nt | nt
Cc1cccc(CN2CCC(n3nccc3NC(=O)CCCc3ccccc3)CC2)c1 | nt | nt | -5.1 | nt | nt | -24.1 | nt
c1cc2cc(CNc3nc(NCC4CC4)nc4ccsc34)ccc2o1 | nt | nt | -3.2 | nt | nt | 17.3 | nt
COC(=O)c1cc(-c2cc3ccccc3s2)c(=O)n2c1CCC2 | nt | nt | 3.1 | nt | nt | nt | nt
N#C/C(=C/c1ccc(N2CCOCC2)o1)C(=O)NC1CCCCC1 | 63.0 | -0.8 | -1.2 | 9.2 | 1.6 | -0.6 | nt
C#CCNC(=O)C[C@H]1C[C@@]2(C(=O)OC)C(=C[C@H](COCc3ccccc3)O[C@@H]2C)N(CCc2ccc(OC)c(OC)c2)C1=O | nt | nt | -2.7 | nt | nt | nt | nt
CCN(CC)c1c2c(nc3ncnn13)CCCC2 | nt | nt | -5.1 | nt | nt | nt | nt
C=CCn1c(C)nnc1SCC(=O)Nc1oc(C)c2c(C)n[nH]c(=O)c12 | -4.1 | 2.7 | -0.6 | nt | 145.5 | 80.1* | -12.1
NS(=O)(=O)c1ccc(CCNC(=O)CSc2ccc([N+](=O)[O-])cc2)cc1 | 2.6 | 0.0 | 0.9 | 4.6 | 5.6 | 2.9 | nt
CC(=O)Nc1cc(-c2ccccc2F)cn2c(-c3ccccc3)cnc12 | nt | nt | -0.3 | nt | nt | 79.2* | 94.1*
CCC1Sc2ccc(S(=O)(=O)N3CCN(c4ccccc4)CC3)cc2NC1=O (stereo unspecified) | -0.3 | -4.0 | -2.5 | 5.1 | -2.8 | 70.6* | -11.2
CS(=O)(=O)N1CCN(c2ccc(NC(=O)c3ccc(-c4ccc(Cl)cc4)o3)cc2)CC1 | 1.2 | -3.5 | -1.9 | -1.5 | -10.6 | -4.6 | nt
CC(C)C[C@H]1CNC(=O)C(=O)N1C[C@@H]1CCCN1C[C@H](Cc1ccccc1)N1C[C@H](CC(C)C)N(CC2CCCCC2)C(=O)C1=O | nt | nt | -1.8 | nt | nt | nt | nt
CCC(C)[C@H](NC(=O)NCc1ccccc1)C(=O)O (stereo partly specified) | 2.2 | -1.1 | -0.2 | -7.6 | 4.4 | 99.8* | -11.1

Source: PubChem (several laboratories)
